Test results taken from PubChem BioAssay.

experiment: Pseudomonas biofilm growth suppression – PAO1 strain, BacTiter-Glo luminescence, LB-PBS, primary screen (AID 1144); details: P. aeruginosa PAO1 biofilm, 12 h, higher = more signal; call rule not given here

z-score, inactive:
CC(=O)OC[C@H]1O[C@@H](ON=C[C@@H](C)[C@H](OCc2ccccc2)C(C)C)[C@H](OC(C)=O)[C@@H](OC(C)=O)[C@@H]1OC(C)=O -0.379, CN1C(=O)C2C=CC(C(O)C(c3ccccc3)c3ccccc3)N(NC(=O)OC(C)(C)C)C2C1=O (stereo unspecified) 0.417, COC(=O)C1=C(C)N(Cc2ccccc2)[C@]23O[C@](C(=O)OC)(C(=O)N2[C@@H]1c1ccccc1)[C@H]1CCOC(=O)[C@H]13 -1.02, C=C(CCCC)C(=O)CC[C@@H](OC(C)=O)c1cccc(OCCO)c1 -0.0381, CO[C@@H]1COC(=O)CC=C[C@@H](C)[C@@H]2C=C[C@@H](O)[C@@H](COC(=O)CC=C[C@H]1C)O2 -0.492, COC(=O)[C@@]1(Cc2ccccc2)[C@H]2c3cc(C(=O)N4CCCC4)n(Cc4ccccn4)c3C[C@H]2CN1C(=O)c1ccccc1 -1.42, CCOC(=O)NN=C1C[C@@H](O)[C@@H](O)[C@@H]2[C@@H]3C(=O)N(C(C)(C)C)C(=O)[C@@H]3CC[C@@H]12 0.125, C=CCN1C(=O)[C@]2(O[C@H](CCn3cc(CCO)nn3)[C@@H]([Si](C)(C)c3ccc(OC)cc3)[C@@H]2C)c2cc(N3CCOC3=O)ccc21 -0.771, CCOc1ccc(N2C(=O)/C(=C/C=C/c3ccccc3OC)S(=O)(=O)C2c2cccc([N+](=O)[O-])c2)cc1 (stereo unspecified) -1.57, O[C@@H](Cc1ccccc1)[C@H]1C2C=CCCC(c3ccccc3)=C2CN1Cc1cccc(Cl)c1 (stereo partly specified) -0.577, CO[C@H]1O[C@H](CO)[C@@H](OC(=O)Nc2ccc(C#N)cc2)[C@H](OC(=O)c2cc3ccccc3[nH]2)[C@H]1OC(=O)c1cc2ccccc2[nH]1 -2.05, Cc1ccc(S(=O)(=O)N[C@@H]2COC(=O)[C@H](C)COC(=O)CC=C[C@H]2C)cc1 0.317, C=CC[C@@H]1C=C[C@H](ON=C2c3cc(OC)ccc3O[C@H](c3cccc(OC)c3)[C@H]2O)[C@@H](CO)O1 0.0436, C=CCC(OC(C)=O)[C@@H]1[C@@H](N(Cc2cc3ccccc3o2)C(=O)Cc2ccc(F)cc2)c2cc(OCCCO)ccc2N1C(=O)Cc1ccc(OC)cc1 (stereo partly specified) 0.00133, CCOC(=O)[C@H](CC(C)C)NC(=O)CCC1CC(OC(=O)NCCc2ccc(F)cc2)CC2(CCCC(COC(=O)NCc3ccccc3)O2)O1 (stereo partly specified) -0.568, O=C1[C@H]2[C@H]3[C@H](O)[C@H](O)CC(=NOC[C@@H](O)COCc4ccco4)[C@H]3CC[C@H]2C(=O)N1Cc1ccc2c(c1)OCO2 2.01, CC(CCC(=O)OC[C@H]1O[C@H](C#Cc2ccccc2)C=C[C@@H]1Oc1ccc(C)cc1)=NOC[C@@H](O)[C@H]1O[C@@H]2OC(C)(C)O[C@@H]2[C@H]1O -0.025, CC(C)(C)N1CC=CC23O[C@@H]4C=CCCOC(=O)C4[C@H]2C(=O)N(CCCCCO)[C@@H]3C1=O (stereo partly specified) -0.174, CCc1cc2c(nc1CC)CCN(CCC(C)=NO[C@@H](C)c1cc(-c3c(C)cc(C)cc3C)no1)C2 -0.626, CC(C)CON=C1C[C@@H](O)[C@@H](O)[C@@H]2[C@@H]3C(=O)N(Cc4ccccc4)C(=O)[C@@H]3CC[C@@H]12 0.579, COCCCNC(=O)[C@@]1(C)c2ccccc2C(=O)N(Cc2ccc(OC(F)(F)F)cc2)[C@H]1c1ccc(CO)cc1 -0.27, O=C1C2=CC[C@H]3C(=O)N(Cc4ccc5c(c4)OCO5)C(=O)[C@H]3[C@H]2[C@H](O)[C@@H]2O[C@H]12 -0.0992, COc1ccc(O[C@H]2C=C[C@@H](c3ccccc3)O[C@@H]2COC(=O)CCC(C)=NOC(C)CN2CCCCc3nc(C)c(C)cc32)cc1 (stereo partly specified) -0.28, CC(CCN1CCCCc2nc(C)c(C)cc21)=NOC(C)CN1CCCCc2nc(C)c(C)cc21 (stereo unspecified) 0.483, O=C1[C@H]2[C@H]3[C@H](O)[C@H](O)CC(=NOCc4ccccc4)[C@@H]3CC[C@H]2C(=O)N1C1CCCCC1 0.774, COc1ccc([Si](C)(C)[C@@H]2[C@@H](CCO)O[C@]3(C(=O)N(Cc4ccc(NC(C)=O)cc4)c4ccccc43)[C@H]2C)cc1 0.525, Cc1cc2c(c(=O)o1)[C@H](O)[C@H]1O[C@H]1C2=O 1.6, O=C1[C@H]2[C@H]3[C@H](O)[C@H](O)CC(=NOC[C@@H](O)COCc4ccco4)[C@H]3CC[C@H]2C(=O)N1C1CCCCC1 -0.925, [N-]=[N+]=Nc1ccccc1C[C@@]1(C(N)=O)N=C(c2ccc(OCCCO)cc2)O[C@@H]1c1ccccc1 -0.616, CCOC(=O)NN=C1C[C@@H](O)[C@@H](O)[C@@H]2[C@@H]3C(=O)N(CC)C(=O)[C@@H]3CC[C@@H]12 -0.0164, CC(C)NC(=O)[C@@]1(c2ccc([N+](=O)[O-])cc2)CC(=O)N(CC23CC4CC(CC(C4)C2)C3)[C@@H]1c1ccc(CO)cc1I 0.017, COC(=O)C1(C)C=C2C(=C(c3ccccc3)C(=O)C2C)CN1 (stereo unspecified) -0.426, O=C1[C@H]2[C@H]3[C@H](O)[C@H](O)CC(=NO[C@@H]4O[C@H](CO)[C@@H](O)[C@H](O)[C@H]4O)[C@@H]3CC[C@H]2C(=O)N1Cc1ccccc1 0.0971, CCOC(=O)CCN1C(=O)[C@H]2[C@H]3[C@H](O)C=CC(=O)[C@@H]3CC[C@H]2C1=O -0.281, Cc1cc2c(nc1C)CCCN2CC(C)ON=C1[C@H]2CCn3c(=O)n(-c4ccccc4)c(=O)n3[C@H]2[C@H](O)[C@@H]2O[C@H]12 (stereo partly specified) -0.258, CCCCc1nc2c(c3c1C[C@H](C)OC3)CN(CCC(C)C)CC2 -0.578
